Assay outcomes (PubChem BioAssay)
The list is not random: actives were taken first. Their share in the collection is about 0.83%.
Menin-MLL TR inh = qHTS Assay for Inhibitors Targeting the Menin-MLL Interaction in MLL Related Leukemias: Competition With Texas Red Labeled MLL-derived Mutant Peptide. O00255. Menin + Texas Red MLL mutant peptide, fluorescence polarization. Potency, µM (highest dose often 61.6 µM), for the others: top-dose FP activity change, negative = inhibition, usual class: inhibitors. 270,000 tested, 0.23% active; active = well fitted inhibition curve with a large enough effect in the polarisation, with a control signal flat, not every such curve was filed as active; inconclusive = small, poorly fitted or top-dose-only effect, or effect the other way, or a change in a side signal; inactive = no such curve, though single readings can be large or run the other way; the % refers to the polarisation; note: potency is the fitted concentration of half-maximal effect; % of control where 0% means no effect
Target sequence (O00255 whole entry, looked up): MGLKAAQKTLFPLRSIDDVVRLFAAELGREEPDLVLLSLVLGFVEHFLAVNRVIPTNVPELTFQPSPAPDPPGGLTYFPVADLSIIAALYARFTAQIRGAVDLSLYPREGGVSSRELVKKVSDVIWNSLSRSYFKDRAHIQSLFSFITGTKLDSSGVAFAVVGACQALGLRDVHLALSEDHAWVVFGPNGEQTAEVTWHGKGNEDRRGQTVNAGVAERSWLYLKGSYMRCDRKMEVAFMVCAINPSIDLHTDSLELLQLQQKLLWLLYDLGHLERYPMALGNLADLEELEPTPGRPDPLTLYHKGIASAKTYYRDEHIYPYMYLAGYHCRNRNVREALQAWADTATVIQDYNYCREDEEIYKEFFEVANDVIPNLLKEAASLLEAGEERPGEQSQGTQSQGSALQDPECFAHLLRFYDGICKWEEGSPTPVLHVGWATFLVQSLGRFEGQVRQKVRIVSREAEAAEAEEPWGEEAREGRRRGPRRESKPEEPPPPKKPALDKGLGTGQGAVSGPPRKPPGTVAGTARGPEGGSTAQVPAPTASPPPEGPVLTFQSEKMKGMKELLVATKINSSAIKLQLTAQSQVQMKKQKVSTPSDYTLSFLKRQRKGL
MLL CXXC-DNA inh = qHTS Fluorescence Polarization Assay for Inhibitors of MLL CXXC domain - DNA interaction. MLL-CXXC / FITC-HOXA9 DNA fluorescence polarization. 290,000 tested, 0.037% active. Histone-lysine N-methyltransferase 2A (Homo sapiens), Q03164. AID 2662, 2010. Potency, µM (highest dose often 115 µM), without a hit: top-dose activity change, negative = inhibition, most hits filed as inhibitors; active = well fitted inhibition curve with a large enough effect in the polarisation, with a control signal flat, not every such curve was filed as active; inconclusive = small, poorly fitted or top-dose-only effect, or effect the other way, or a change in a side signal; inactive = no such curve, though single readings can be large or run the other way; the % refers to the polarisation; note: potency is the fitted concentration of half-maximal effect
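Fluorescence polarization: 7 uM MLL-CXXC (stock) preincubated 5 min with compounds, then 50 nM fluorescein-HOX-A9 DNA (stock) added; 30 min ambient. Buffer 50 mM Tris-HCl pH 7.5, 50 mM NaCl, 1 mM DTT, 0.05% BSA.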
Six1-Eya2 blk = qHTS Assay for Inhibitors of the Six1/Eya2 Interaction; Homeobox protein SIX1 (Homo sapiens) + Protein phosphatase EYA2 (Homo sapiens), …; AlphaScreen GST-Six1/His-Eya2 binding, biochemical; stronger effect = lower value; activity change, % (test concentration not listed); 360,000 tested, 0.56% active; note: % is set by controls: 0 for no effect and ±100 for the full control effect
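AlphaScreen luminescence read after one hour at 37 °C in darkness. Pin-transferred compounds met GST-Six1 and His-Eya2 protein (5X stock 250 nM/500 nM) plus glutathione donor and Ni-chelate acceptor beads (5X, 50 ug/mL).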
GLS inh = qHTS for Inhibitors of Glutaminase (GLS) | GLS enzymatic activity, qHTS titration | Potency, µM (highest dose often 45.5 µM), inactives show top-dose activity change, negative = inhibition, actives largely listed as inhibitors | 410,000 tested, 0.21% active | AID 624170, 2012; active = well fitted inhibition curve with a large enough effect; inconclusive = small, poorly fitted or top-dose-only effect, or another doubt; inactive = no such curve, though single readings can be large or run the other way; note: potency is the fitted concentration of half-maximal effect; % is set by controls: 0 for no effect and ±100 for the full control effect
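Compounds were pin-transferred onto hKGA, after which L-glutamine (1 mM solution) and a detection mix of glutamate oxidase, HRP and Amplex Red were added. Initial and 30 min RT fluorescence reads were collected.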
CtBP-E1A blk = qHTS Assay for Inhibitors of the CtBP/E1A Interaction | AlphaScreen GST-E1A/His-CtBP binding, 1536-well; stronger effect = lower value | activity change, % (no concentration beside the values) | 340,000 tested, 0.49% active; note: % is set by controls: 0 for no effect and ±100 for the full control effect
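GST-E1A and His-tagged CtBP (125 nM each as 5X stock) were preincubated with pin-transferred compound for 2 h at 37 °C in the dark, then glutathione donor and nickel acceptor beads were added for 1 h before AlphaScreen reading.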
Menin MLL FP FL = qHTS Assay for Inhibitors Targeting the Menin-MLL Interaction in MLL Related Leukemias: Competition With Fluorescein Labeled MLL-derived Peptide; Fluorescence polarization, fluorescein-MLL peptide displacement from menin; FP activity change, % at 61.4 µM; 290,000 tested, under 10 active; active = well fitted curve in the direction sought with a large enough effect in the polarisation, not every such curve was filed as active; inconclusive = small, poorly fitted or top-dose-only effect, or effect the other way, or a change in a side signal; inactive = no such curve, though single readings can be large or run the other way; the % refers to the polarisation; note: % of control where 0% means no effect
Numbers without * were called inactive; ? = inconclusive; . = not tested or not shown; ! = repeats disagree; [ ] = another dose, or the depositor's remark. Cut-off read from the data, not from the text of the source, unless noted: active = activity change below about -65%; inconclusive = mostly about -30% to -63%; inactive = weaker than that.

SMILES	Menin-MLL TR inh	MLL CXXC-DNA inh	Six1-Eya2 blk	GLS inh	CtBP-E1A blk	Menin MLL FP FL
COc1ccc(Cl)cc1C(Nc1cccnc1)c1ccc2cccnc2c1O (centres undefined)	-14.9%	45.1%	?	2.4%	-67.4*	-1.8
c1cnc2c(c1)ccc1cccnc12	-11.4%	-4.8%	-90.4*	-12.5%	-75.8*	4.1
CCCC[C@@H](CC)COC(=O)C[C@H](C(=O)OC[C@H](CC)CCCC)S(=O)(=O)O	.	.	.	-8.3%	.	.
CCc1cccc2c3c([nH]c12)[C@@](CC)(CC(=O)O)OCC3	-1.6%[24.8 µM]	12.8%	.	11.2%	.	-3.0[24.8 µM]
Cc1ccc(S(=O)(=O)NC2CCCCCCC2)cc1	-9.6%	-6.0%	-6.5	-12.4%	3.8	-1.9
COc1cnc(-c2ccccn2)nc1Oc1ccccc1Cl	-2.9%	-11.2%	3.2	-0.3%	-2.2	5.3
COc1ccc(/C=C/C(=O)O/N=C(\N)c2ccccn2)cc1OC	.	.	-8.9	-3.9%	-73.1*	.
Oc1[nH]c2ccccc2c1N=NC(=S)N1CCOCC1	.	3.4%	-91.7*	10.4%	-65.8*	-0.8
COc1cnc(-c2ccccn2)[nH]c1=O	-1.0%	3.8%	-90.6*	-2.0%	-94.5*	0.8
N=C(N)SCc1nc2ccccc2c(=O)n1-c1ccccc1	30.4%	-13.7%	-81.8*!	-5.7%	-82.7*!	12.3
COc1ccc(C(=O)Nc2nc3ccccc3[nH]2)cc1S(=O)(=O)N1CCCC1	0.2%	-22.0%	?	2.5%	-70.3*	8.4
O=C1CCCC2=C1Sc1ccc(Cl)cc1N2	.	?	-18.3	-1.4%	.	?
Cc1cc(C)c2c(n1)sc1c(O)cc(=O)[nH]c12	8.9%	7.9%	-71.0*	8.0%	-15.0	?
CCCC(=O)NC(c1ccccc1)c1ccc2cccnc2c1O (centres undefined)	-14.3%	?	-66.3*	16.7%	-91.4*	3.0
Cc1ccc(N2C(=O)CC(Sc3ncccc3C(=O)O)C2=O)cc1 (centres undefined)	8.2%	2.7%	2.0	0.0%	5.3	-2.6
CO[C@H]1COC(=O)C/C=C\[C@@H](C)COC(=O)[C@@H](C)NC(=O)C/C=C\[C@@H]1C	5.3%[11.7 µM]	.	.	.	.	-1.5[11.7 µM]
O=C1CC(c2ccccc2)n2nc(NC(=O)c3ccccn3)nc2N1 (centres undefined)	7.0%	9.7%	-75.4*	7.7%	?	1.0
NC(c1csc(Nc2cnccn2)n1)c1ccccc1Cl (centres undefined)	.	.	-66.9*	-0.9%	-75.5*	.
Cc1ccc(-n2c3c(c(=O)[nH]c2=O)C(NC(=O)c2ccccc2C)(C(F)(F)F)C(=O)N3)cc1 (centres undefined)	.	.	.	1.0%	.	.
CC(C)[C@@H](OCc1ccccc1)[C@H](C)/C=N\O[C@@H](C)c1cn([C@@H]2COC[C@@H]2O)nn1	0.9%[11.7 µM]	.	.	.	.	1.5[11.7 µM]
NC(COCc1ccccc1)c1csc(Nc2ncccn2)n1 (centres undefined)	.	.	-80.9*	-1.4%	-85.0*	.
C#CCOCCOCCOCCNc1nc(N2CCN(C(=O)CCCCCCCCCCNC(=O)[C@H]([C@@H](C)CC)n3cc(CCCCCN)nn3)CC2)nc(N2CCN(C(=O)CCCCCCCCCCNC(=O)[C@H](CCCCN)n3cc(CCCC(=O)O)nn3)CC2)n1	.	.	4.0	-15.3%	-7.9	.
Cc1ccc(C(=O)[C@H](C)CN2CCCCC2)cc1	.	.	.	3.4%	.	.
O=c1cc2oc3cc(O)c(O)cc3c(-c3ccccc3[N+](=O)[O-])c-2cc1O	?	?	-71.1*	-1.7%	.	-2.4
CC1(C)CC[C@]2(C(=O)O)C(O)C[C@@]3(C)C(=CCC4[C@@]5(C)CCC(O)C(C)(C)C5CC[C@@]43C)C2C1 (some centres undefined)	14.8%	.	.	.	.	-3.2
SMILES	Menin-MLL TR inh	MLL CXXC-DNA inh	Six1-Eya2 blk	GLS inh	CtBP-E1A blk	Menin MLL FP FL
N#CC1=C(N)Oc2c(ccc3cccnc23)C1c1cccnc1 (centres undefined)	14.8%	-23.6%	-90.8*	-19.1%	-92.2*	4.0
Cc1nnc(SCC(=O)c2c(N)n(C)c(=O)n(C)c2=O)[nH]c1=O	-3.0%	-3.6%	?	-2.6%	-72.7*	-0.1
O=C(c1ccc2c(c1)OCCO2)N(Cc1cccnc1)c1nc2c(Cl)cccc2s1	.	.	.	-12.3%	.	.
CCNC(=S)N=Nc1c(O)[nH]c2ccc([N+](=O)[O-])cc12	?	9.4%	-83.9*	6.6%	-87.2*	-0.2
Cc1cccc(NS(=O)(=O)c2ccc(Cl)c(C(=O)Nc3ccccc3C)c2)c1	.	.	.	-0.1%	.	.
O=C(CC1CC2CCC1C2)Nc1nc(-c2ccccn2)cs1 (centres undefined)	-8.8%	6.3%	?	0.0%	?	2.5
Cc1cccc(C(=O)Nc2c(C(=O)NCc3ccc(Cl)cc3)sc3nc(C)cc(C)c23)c1	.	.	.	-8.8%	.	.
COc1cccc(CNc2ccc(N3CCC(C)CC3)cc2)c1OC	-19.0%	0.7%	-71.8*	48.4%	-69.6*	-0.6
Cn1ccnc1SCc1ccc([N+](=O)[O-])cc1	3.1%	0.8%	-2.0	5.4%	1.2	2.1
Oc1ccc(Nc2nc(-c3cccnc3)cs2)cc1	-4.6%	7.9%	?	5.01µM*	7.9	0.1
Brc1ccc(Nc2nc(-c3cccnc3)cs2)cc1	?	5.9%	10.2	?	4.5	-4.1
Cc1cc(C)n(CCC(=O)N/N=C/c2c(O)ccc3ccccc23)n1	.	-13.6%	-88.8*	33.0%	.	7.6
COc1cccc(/C=N/NC(=O)CSc2cccc3cccnc23)c1	.	-24.2%	-93.6*	-2.9%	-94.1*	-0.9
Cn1ccnc1C(=O)Cc1ccc([N+](=O)[O-])cc1	.	.	2.1	3.6%	-85.4*	.
O=C(Cn1cnc2ccccc2c1=O)N/N=C/c1ccc(Br)cc1	.	-1.3%	-4.2	3.0%	-21.5	0.3
COc1cccc(-c2nnc3n2N=C(c2ccc(OC)cc2OC)CS3)c1	?	.	.	.	.	4.0
CCOc1ccc(CNS(=O)(=O)c2ccc3[nH]c4c(c3c2)CCCC4)cc1OC	.	.	.	8.1%	.	.
CCC1=Nc2ccccc2-c2nnc(SC)nc2O1	6.8%	9.9%	-21.3	7.0%	-18.0	-0.7
CCOc1ccccc1NC(=O)C1CCCN1S(=O)(=O)c1ccc2nc(-c3ccccc3)[nH]c2c1 (centres undefined)	.	.	.	2.2%	.	.
CC(=O)NC(c1ccccc1)c1cc([N+](=O)[O-])c2cccnc2c1O (centres undefined)	?	-2.4%	-94.3*	59.6%	-91.3*	-1.2
